The whole screen tested about 97,000 compounds, of which about 450 (0.46%) were called active. Many of the other results were omitted from the sample, so actives are more common in it than they were. A number with no mark means an inactive call. No stated cut-off is given here; in the data, active means activation above about 16%; inactive means the rest.
Molecular target: Sphingosine 1-phosphate receptor 2 (Homo sapiens) (UniProt O95136)
Assay: S1P2 receptor agonists, primary screen, cell-based (AID 729);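 further: 0% = vehicle low control and 100% = maximal reference agonist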
Conditions: S1P2-expressing cell line, agonist reporter read-out; at 4.5 µM; hits give high values

Sequence of Sphingosine 1-phosphate receptor 2 (Homo sapiens) (O95136 whole entry, looked up): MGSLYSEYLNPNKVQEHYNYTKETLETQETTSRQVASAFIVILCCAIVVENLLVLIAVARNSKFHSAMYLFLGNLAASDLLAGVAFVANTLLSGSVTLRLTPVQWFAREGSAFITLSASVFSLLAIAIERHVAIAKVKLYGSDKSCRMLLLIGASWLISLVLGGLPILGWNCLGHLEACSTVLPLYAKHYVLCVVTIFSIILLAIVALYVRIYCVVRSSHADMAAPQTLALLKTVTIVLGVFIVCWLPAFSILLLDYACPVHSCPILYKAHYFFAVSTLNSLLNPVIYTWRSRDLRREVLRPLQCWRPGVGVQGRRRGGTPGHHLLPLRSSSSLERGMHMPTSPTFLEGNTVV

Row | SMILES | activation
1 | CO/N=C/c1ccc(N2CCN(C(=O)c3cccc(Cl)c3)CC2)c([N+](=O)[O-])c1 | -3.08%
2 | N#Cc1c(N)n(CCOC(=O)c2ccc(Cl)cc2)c2nc3ccccc3nc12 | 16.5% (active)
3 | N#CCSc1nc2c(c(=O)n1Cc1ccccc1)C1(CCCC1)Cc1ccccc1-2 | -7.66%
4 | Cc1ccc(S(=O)(=O)Nc2nc(C)cc(-n3nc(C)cc3C)n2)cc1 | -3.06%
5 | O=C(Cc1ncc(C(F)(F)F)cc1Cl)Nc1cccc(Br)c1 | -3.95%
6 | O=C(Nc1ccn(Cc2ccccc2F)n1)c1ccc(COc2ccc(Cl)cc2Cl)o1 | -5.78%
7 | Cc1cc(C)c2nc(NC(=O)c3ccc4c(c3)OCO4)sc2c1 | -8.01%
8 | Cc1ccc(-n2ccc(=O)c(C(=O)O)n2)cc1 | -0.77%
9 | O=C1Nc2ccc(Br)cc2/C1=N/N=C/C1=C(N2CCOCC2)C(=C\c2ccccc2)/CC1 | -5.74%
10 | COCCNC(=O)Cn1cc(C(=O)c2cccs2)c2ccccc21 | -4.41%
11 | NC1=NC(=O)C2(COC(c3ccccc3Cl)OC2)S1 (stereo not drawn) | -5.49%
12 | Cc1sc(NC(=O)C2C3CCC(O3)C2C(=O)O)c(C(=O)OC(C)C)c1-c1ccc(Cl)cc1 (stereo not drawn) | -9.04%
13 | Cc1noc(C)c1CSCC(=O)Nc1nc2ccc(Oc3ccccc3)cc2s1 | -9.84%
14 | O=C(/C=C/c1cccs1)c1cc(Cl)ccc1OC(=O)N1CCOCC1 | -8.27%
15 | COC(=O)c1cc2nc(-c3ccccc3)cc(C(F)(F)F)n2n1 | -1.4%
16 | Cc1cc(C)n(-c2nc(O)cc(=O)[nH]2)n1 | -4.33%
17 | Nc1c(-c2ccc(F)cc2)cnn1C1CCS(=O)(=O)C1 (stereo not drawn) | -4.76%
18 | CC(C)(C)OC(=O)c1c(N)n(CCCN2CCCC2=O)c2nc3ccccc3nc12 | 0.36%
19 | COc1ccccc1CCNC(=O)c1cnccn1 | -1.07%
20 | CSc1nc2ccccc2cc1/C=C(\C#N)c1ccc(Cl)cc1Cl | 19.8% (active)
21 | N#C/C(=C/c1ccc(Cl)cc1)NC(=O)c1ccccc1 | -4.04%
22 | O=C(Cn1cnc2ccccc2c1=O)NCC1COc2ccccc2O1 (stereo not drawn) | -3.16%
23 | CN(c1cccc(NC(=O)Nc2ccc(Cl)cc2)c1)S(C)(=O)=O | -3.59%
24 | COC(=O)C1=CN(C)C=C(C(=O)OC)C1c1ccc(Cl)cc1Cl | 32.1% (active)
25 | COc1cccc(N=c2oc3c(C)ncc(CO)c3cc2C(N)=O)c1 | -4.4%

Row | SMILES | activation
26 | Cc1nn(C)cc1C(=O)NNC(=S)Nc1ccc(Cl)cc1 | -6.95%
27 | Cc1ccc(/C=N/NC(=O)C2=NNC(c3ccccc3)(c3ccccc3)C2)c(O)c1 | 2.35%
28 | CCc1nc(Nc2ccc3nccnc3c2)c2oc3ccccc3c2n1 | 46.5% (active)
29 | Cc1nc2ccc(C(=O)N3CCN(c4ccccc4)CC3)cc2s1 | -0.32%
30 | C/C(=N\NS(=O)(=O)c1cccc([N+](=O)[O-])c1)c1cc2ccccc2o1 | -4.08%
31 | CSCc1cc(N(C)C)nc(SCc2ccc(Cl)cc2Cl)n1 | -6.28%
32 | O=C(c1cc2c(s1)CCC2)N1CCN(c2ccccc2)CC1 | -4.17%
33 | Cc1ccc(C2C(C#N)C(C#N)N3CCCN23)cc1 (stereo not drawn) | -4.89%
34 | CNC(=O)c1csc(-c2ccccc2)n1 | -5.56%
35 | COc1ccc(N2CCN(C(=O)CCc3nc(-c4ccc(C)cc4)no3)CC2)cc1 | -1.72%
36 | Cc1ccc(-n2cc3ccc([N+](=O)[O-])cc3n2)cc1 | -0.28%
37 | CN1CCN(C(=O)Cn2c(C(F)(F)F)nc3ccccc32)CC1 | -7.46%
38 | c1ccc2c(-c3nn4nnnc4c4ccccc34)cccc2c1 | -3.13%
39 | Nc1nnc(SCCN2C(=O)c3ccccc3S2(=O)=O)s1 | 17.5% (active)
40 | Cc1ccc(N2CCN(C3=NC(=O)/C(=C\c4cccs4)S3)CC2)cc1 | -8.97%
41 | COc1ccc(/C=N/Nc2nc3ccccc3c(=O)[nH]2)cc1 | -4.61%
42 | CCn1cc(C(=O)NCc2ccc3c(c2)OCO3)c2cc(OC)c(OC)cc2c1=O | 14.1%
43 | CCOc1c(Cl)cc(/C=N/O)cc1OC | -3.93%
44 | CCc1nc(C)ccc1OCC(=O)N(CC)CC | -0.52%
45 | CCOC(=O)c1sc(NC(=O)c2ccncc2)nc1C | -5.01%
46 | Cc1ccccc1-c1nnc(SCC(=O)NCc2ccc3c(c2)OCO3)n1C | -6.95%
47 | CN1C(=O)C(CC(N)=O)N(NC(=O)c2ccc(Cl)cc2)C1=S (stereo not drawn) | -7.47%
48 | C=CCn1c(N)c(C(=O)OCC(C)C)c2nc3ccccc3nc21 | -4.83%
49 | Cc1c(NC(=O)c2cc(-c3ccc(Cl)s3)nc3ccccc23)c(=O)n(-c2ccccc2)n1C | -14.2%
50 | O=C1/C(=C/c2cccs2)CCc2ccccc21 | -5.98%

Row | SMILES | activation
51 | COc1ccc2c(c1OC)C(=O)N(c1ncn[nH]1)C2 | 16.5% (active)
52 | CSc1ccccc1-c1nnc(-c2ccc(Cl)cc2)o1 | -1.63%
53 | CN(C)c1ccnc2sc3c(=O)n(-c4ccc(Cl)cc4)cnc3c12 | -3.21%
54 | O=C(O)COc1ccc(-c2nccc(-c3cccs3)n2)cc1 | -4.12%
55 | O=C(Nc1ccc(Br)c2cccnc12)c1ccc(Cn2cc([N+](=O)[O-])cn2)o1 | -1.75%
56 | COc1cc2c(cc1OC)C(C(=O)NCc1ccco1)C1c3ccccc3CCN1C2=O (stereo not drawn) | -4.83%
57 | O=Cc1c(N2CCN(c3cccc(Cl)c3)CC2)nc2ccccn2c1=O | -4.84%
58 | CCOc1ccccc1N(CC(=O)Nc1ccccc1C(=O)OC)S(C)(=O)=O | -7.41%
59 | CSc1nc(-c2ccco2)nn1C(=O)CCc1ccccc1 | -4.35%
60 | O=C(Cc1ccccc1)N/N=C/c1ccc(Cl)cc1Cl | 2.34%
61 | C=CCn1c(-c2ccc(Cl)cc2)ccc(C#N)c1=O | -1.04%
62 | O=S(=O)(NCC1OCCc2ccccc21)c1ccccc1 (stereo not drawn) | 0.09%
63 | Cc1nnc(SC(C)C(=O)Nc2ccc(S(=O)(=O)NC3CCCCC3)cc2)s1 (stereo not drawn) | -4.5%
64 | COc1ccc(SCc2noc(C(=O)NCC3CCCO3)c2C(=O)O)cc1 (stereo not drawn) | -7.32%
65 | COC(=O)c1cc(OC)c(OC)cc1NC(=O)CSc1ccc(C)cc1 | -4.04%
66 | Cc1nn(CC(=O)Nc2nc3ccccc3s2)c(C)c1[N+](=O)[O-] | -7.14%
67 | CCc1c(O)cc2n(c1=O)-c1ccccc1C2(C)C | -1.15%
68 | CCCCNC(=O)CCNC(=O)c1ccc(C(C)(C)C)cc1 | -3.72%
69 | Cc1ccc(-c2nc(C)sc2CC(=O)O)cc1 | -2.07%
70 | Oc1ccccc1CNc1ncc(Br)cc1Br | -9.29%
71 | COc1ccccc1Nc1ncnc2c1oc1ccccc12 | -9.1%
72 | FC(F)(F)c1cccc(-c2cc3ccccc3nc2N2CCCC2)c1 | -10.1%
73 | CCn1cc(C(=O)NCC2COc3ccccc3O2)c2cc(OC)c(OC)cc2c1=O (stereo not drawn) | 19.9% (active)
74 | CCOc1cc(C2C(C(=O)OC)=CN(C3CCCC3)C=C2C(=O)OC)cc(Br)c1O | 7.13%
75 | Fc1ccc(CNc2nc3ccccc3n3nnnc23)cc1 | -7.16%

Row | SMILES | activation
76 | N#Cc1c(C(F)(F)F)cc(-c2ccccc2)nc1SCC(=O)N1CCOCC1 | -6.15%
77 | CCOC(=O)c1sc(NC(=O)C(CC)Sc2nccn2C)nc1C (stereo not drawn) | -5.49%
78 | Cc1nc(Cl)c2oc3ccccc3c2n1 | 1.01%
79 | O=[N+]([O-])c1ccc(Oc2ccc(F)cc2Br)c2ccncc12 | -12.3%
80 | N/C(=N\OC(=O)CCC1CCCCC1)c1ccccn1 | -3.14%
81 | CCCNC(=O)c1c(N)n(-c2ccc(S(N)(=O)=O)cc2)c2nc3ccccc3nc12 | 25.6% (active)
82 | Cc1nc(NC(=O)c2cccc(Cl)c2)sc1-c1csc(Nc2cccc(Cl)c2)n1 | -10.8%
83 | Cc1ccccc1CSCCNC(=O)c1ccc(Cl)c(S(=O)(=O)N2CCOCC2)c1 | -6.39%
84 | COC(=O)C1=C(C)N(C)C(C)=C(C(=O)OC)C1c1cccc(Br)c1 | -1.98%
85 | CCOc1ccccc1C1C(C(=O)OC)=CN(C)C=C1C(=O)OC | 25.5% (active)
86 | N#Cc1ccc(-c2ccc(Cl)cc2)nc1Oc1ccc(F)cc1 | -3.88%
87 | Cc1nn(Cc2ccc(C(=O)N3N=C(C(F)F)CC3(O)C(F)F)cc2)c(C)c1[N+](=O)[O-] (stereo not drawn) | -4.76%
88 | CN(C)c1ccc(/C=C2\NC(=S)N(Cc3ccccc3)C2=O)cc1 | -4.43%
89 | CCOC(=O)C(C)Sc1nc2ccccc2c(=O)n1CC1CCCCC1 (stereo not drawn) | 1.92%
90 | COc1cccc(-c2cc(C(=O)N/N=C/c3ccc(OC)c(COC(C)=O)c3)c3ccccc3n2)c1 | -4%
91 | CCN(CC)c1nc(-c2ccccc2)cc(C(F)(F)F)c1C#N | 23.9% (active)
92 | O=C1CCCc2nn(-c3ccccc3)nc21 | -3.05%
93 | CC(=O)C1=C(C)NC(C)=C(C(C)=O)C1c1cn(-c2ccccc2)nc1-c1cccs1 | -8.95%
94 | CCCc1nnc(NC(=O)CN2C(=O)c3ccccc3S2(=O)=O)s1 | -3.54%
95 | CC12CN3CC(C)(CN(C1)C3c1ccc(Cl)cc1Cl)C2=O (stereo not drawn) | -3.81%
96 | Cc1c(Nc2nc3ccccc3nc2NS(=O)(=O)c2cccs2)c(=O)n(-c2ccccc2)n1C | -4.46%
97 | COc1ccc(-c2nnc(SCc3cccnc3)o2)cc1 | -3.86%
98 | CCOc1nc(NCCN2CCOCC2)nc(Nc2ccc(C)cc2)n1 | -6.53%

Source: PubChem BioAssay AID729 (The Scripps Research Institute Molecular Screening Center, 2007)
